A selection: hits, their analogues and other compounds. The true share with any hit is near 2.5%.
SUMO HTRF inh – blocks human SUMOylation mediated by UBC9 | HTRF SUMOylation assay, SAE1/SAE2 + UBC9, in vitro | 0.36% of 290,000 active | AID 2006 | P63279 | inhibition, % at 35 µM; in the data active = inhibition above about 50%, passing the limit was not always enough; inconclusive = no clear call, values can overlap the other calls
Target sequence (P63279 whole entry, looked up): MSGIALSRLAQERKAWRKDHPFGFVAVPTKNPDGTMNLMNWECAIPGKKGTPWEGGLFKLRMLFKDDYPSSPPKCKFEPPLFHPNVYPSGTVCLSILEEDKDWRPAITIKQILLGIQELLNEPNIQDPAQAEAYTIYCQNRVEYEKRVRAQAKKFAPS
HDAC3 inh – blocks human histone deacetylase 3; O15379; recombinant HDAC3, fluorogenic peptide/trypsin coupled, fluorescence; inhibition, % at 8.3 µM; 0.15% of 320,000 active; AID 2718; in the data active = inhibition above about 26%, passing the limit was not always enough; inconclusive = no clear call, values can overlap the other calls
PfM18AAP inh-1 – blocks P. falciparum M18 aspartyl aminopeptidase; 1.2% of 290,000 active; recombinant PfM18AAP, H-Glu-NHMec fluorogenic cleavage; inhibition, % at 7.35 µM; AID 1822;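 active = inhibition above the campaign mean inhibition over all tested compounds plus 3 SD, cut at about 28% in these data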;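 also: 0% = plate median of test compound wells and 100% = 2 mM ZnCl2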
G6PDH counter – L. mesenteroides G6PDH inhibition counter-screen; inhibition, % at 5 µM; Purified L. mesenteroides G6PDH, diaphorase/resazurin coupled fluorescence, 45 min; 0.12% of 200,000 active; in the data active = inhibition above about 50%
p97 ATPase inh – human p97 ATPase inhibition | 0.42% of 220,000 active | P55072 | recombinant p97 ATPase, Kinase-Glo ATP luminescence, 3 h | AID 1481 | inhibition, % at 8 µM; in the data active = inhibition above about 15%;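 also: 0% = DMSO vehicle and 100% = wells lacking enzyme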
PHOSPHO1 block – blocks human PHOSPHO1 phosphatase activity; 1.1% of 290,000 active; inhibition, % at 13.3 µM; AID 1565; Q8TCT1; recombinant PHOSPHO1, absorbance phosphatase assay; in the data active = inhibition above about 60%
Target sequence (Q8TCT1 whole entry, looked up): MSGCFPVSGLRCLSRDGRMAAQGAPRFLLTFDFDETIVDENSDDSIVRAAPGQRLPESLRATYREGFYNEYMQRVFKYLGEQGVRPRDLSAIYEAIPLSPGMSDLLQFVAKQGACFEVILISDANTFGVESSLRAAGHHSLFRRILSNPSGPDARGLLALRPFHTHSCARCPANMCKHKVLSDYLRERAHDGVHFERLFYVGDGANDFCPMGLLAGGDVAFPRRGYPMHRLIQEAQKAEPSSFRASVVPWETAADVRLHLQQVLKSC
PfM18AAP inh-2 – confirmation of Plasmodium falciparum M18 aspartyl aminopeptidase inhibitors; inhibition, % at 7.35 µM; AID 2170; recombinant PfM18AAP, H-Glu-NHMec fluorogenic cleavage; 28% of 2,400 active; shares compounds with PfM18AAP inh-1;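 active = mean inhibition over replicate wells above the hit cutoff set for the earlier primary screen, cut at about 29% in these data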;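 also: 0% = median of test compound wells and 100% = 2 mM ZnCl2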
CTSL1 confirm – counter-screen for PFM18AAP inhibitors: confirmation of human cathepsin L inhibitors; shares compounds with PfM18AAP inh-1; inhibition, % at 5.96 µM; purified cathepsin L1, Z-Leu-Arg-MCA fluorescence; 2,400 tested, under 10 active;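 active = average inhibition across replicates above the hit cutoff set in the earlier primary screen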;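 also: 0% = median of test compound wells and 100% = Z-Phe-Ala-diazomethylketone 1 µM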
The depositor's hits bear a star; ? = inconclusive; · = not tested or not shown.

SMILES	SUMO HTRF inh	HDAC3 inh	PfM18AAP inh-1	G6PDH counter	p97 ATPase inh	PHOSPHO1 block	PfM18AAP inh-2	CTSL1 confirm
CC(=O)N(Cc1ccc(F)cc1)c1cccc(C)c1C	4.5	1.0	5.6	19.1	-0.8	49.6	·	·
CCC(=O)NNC(=S)NC(=O)c1ccc(C)cc1	2.2	3.8	16.4	9.3	3.9	36.6	·	·
CCOC(=O)c1c(NC(=O)OC)sc(C(=O)N(CC)CC)c1C	12.2	1.6	33.5*	-6.8	-1.8	41.4	-0.6	-5.7
O=C(O)C1CCN(S(=O)(=O)c2ccc(N3CCC(O)CC3)c([N+](=O)[O-])c2)CC1	-1.2	3.6	0.7	·	·	19.8	·	·
Oc1ccc(Br)cc1-c1ccn[nH]1	4.8	5.3	-2.9	12.1	-5.0	9.3	·	·
COCCn1c(=O)[nH]c2cc(C(=O)Nc3cccc(C(C)=O)c3)ccc2c1=O	11.7	-2.6	-1.8	·	·	19.0	·	·
N#Cc1ccc(NC(=O)COC(=O)c2cccnc2Cl)cc1	·	-3.6	·	·	·	·	·	·
COc1cccc2c(SCC(=O)N/N=C/c3ccc(O)c(O)c3)cc(C)nc12	35.6	7.0	65.7*	9.8	9.0	47.0	63.2*	-2.4
O=C(Nn1cnnc1)c1cccc(S(=O)(=O)N2CCOCC2)c1	9.9	0.2	38.2*	2.3	1.3	27.1	32.9*	-0.5
COc1ccc(CNCc2cc3c(cc2[N+](=O)[O-])OCO3)cc1	4.3	5.9	38.3*	·	·	52.2	-14.8	-1.5
CC(=O)Nc1ccc2nc(NC(=O)COc3ccccc3Cl)sc2c1	-4.4	7.8	4.5	2.2	1.8	27.8	·	·
CCc1ccc[n+](-c2[nH]c(=O)sc2/C=N/N=C(\[O-])c2ccncc2)c1	1.2	3.0	9.7	·	·	45.3	·	·
CN(C)/C=C(/C(=O)c1ccc(Cl)cc1)n1cncn1	5.7	3.7	40.3*	3.5	-5.0	40.8	0.5	2.3
C[C@H](C(=O)CC(=O)OC(C)(C)C)[C@H](O)c1ccccc1	14.4	3.5	-0.5	·	·	-29.9	·	·
CCC(C)NC(=O)C1CCN(S(=O)(=O)c2ccc3[nH]c(=O)ccc3c2)CC1 (centres undefined)	4.6	-1.8	35.8*	·	·	7.0	-56.2	-1.4
CSc1nc(SCC(N)=O)c2c3c(sc2n1)CN(C)CC3	16.3	-11.9	6.2	-4.7	-1.5	8.7	·	·
COCCCNC(=S)NNC(=O)c1ccccc1Br	10.2	2.4	10.0	7.5	-0.6	27.4	·	·
COc1ccc2c(c1)C=C(CN1CCN(C3CCCC3)C(CCO)C1)CO2 (centres undefined)	6.4	5.7	0.9	7.9	3.1	23.6	·	·
CCOC(=O)C1(Cc2ccccc2C)CCCN(Cc2cn(C)nc2C)C1 (centres undefined)	16.8	1.3	-6.4	17.8	-1.7	17.7	·	·
COC(=O)/C=C1\SC(N2CCOCC2)=C(c2ccc(OC)cc2)C1=O	2.8	3.4	47.1*	8.8	5.8	-50.0	32.4*	-1.2
O=c1c2ccccc2c(/C=N/c2ncn[nH]2)c(O)n1Cc1ccccc1	17.0	-6.4	54.1*	5.8	-6.1	-16.6	-20.6	1.6
CCC[n+]1c2ccccc2cc2ccccc21	3.8	-16.7	47.3*	·	·	14.1	16.8	3.2
NS(=O)(=O)c1ccc(CCNC(=O)NC2(C(F)(F)F)Oc3ccccc3O2)cc1	-7.2	11.8	67.3*	12.1	-5.0	3.9	-16.1	-1.7
COc1ccc(-n2c(SCC(=O)C(C)(C)C)nc3c(sc(=S)n3-c3ccccc3)c2=O)c(OC)c1	-11.3	1.1	36.7*	·	·	42.2	14.5	4.3
CSc1cccc(N/C(=N/S(=O)(=O)c2ccccc2)NN)c1	-6.8	-0.8	37.6*	·	·	20.3	0.5	0.9
SMILES	SUMO HTRF inh	HDAC3 inh	PfM18AAP inh-1	G6PDH counter	p97 ATPase inh	PHOSPHO1 block	PfM18AAP inh-2	CTSL1 confirm
NC(=O)c1c(NC(=O)c2cccnc2)sc2c1CCCCC2	2.1	5.3	32.8*	·	·	13.9	-34.8	0.9
O=c1[nH]c(=S)[nH]c2c1CN(Cc1ccc(F)cc1)CC2	·	-10.5	36.9*	·	·	-10.2	8.7	4.9
O=c1[nH][nH]c(=S)n1-c1ccccc1C(F)(F)F	4.5	·	60.9*	·	3.0	90.4*	17.6	-3.4
COCCNC(=O)NC1(C(F)(F)F)Oc2ccc(Cl)cc2O1 (centres undefined)	-8.1	2.8	82.7*	19.7	-4.4	15.9	60.8*	1.1
c1ccc(-c2nnc(CSc3ccc4c(c3)OCCO4)o2)cc1	10.9	6.0	-3.0	4.1	-0.1	26.7	·	·
CC1(c2ccccc2Cl)NC(=O)N(CC(=O)NCc2ccc3c(c2)OCO3)C1=O (centres undefined)	6.3	5.3	-6.3	·	·	28.0	·	·
CCN1CCn2c3c(c4cccc(C)c42)CCCC31 (centres undefined)	10.1	2.3	3.5	·	·	·	·	·
COc1ccc(CNc2nc(NCc3ccc(OC)cc3)n(S(C)(=O)=O)n2)cc1	-8.9	10.5	0.3	8.2	2.0	7.1	·	·
Cn1c(=O)[nH]c(=O)c2c1[nH]c(=S)n2Cc1ccc(Cl)cc1	1.5	6.8	48.5*	·	·	39.9	16.0	2.9
COc1ccccc1NS(=O)(=O)c1c(C)[nH]c(C)c1C(=O)N1CCCC1	-0.3	6.3	-10.0	·	·	10.6	·	·
COc1cccc(-n2c(=O)c3ccccc3n3c(=S)[nH]nc23)c1	19.9	16.4	36.0*	·	·	-115.7	17.1	-2.3
O=C(NCc1ccccn1)c1n[nH]c2ccccc12	17.8	1.8	37.0*	4.2	7.3	18.2	-8.2	-2.9
Cn1c(CO)nc2cc(N)ccc21	10.3	-5.0	38.9*	-3.5	1.8	18.3	-45.2	0.9
COc1ccc(C(=O)N2CCCN(C)CC2)cc1S(=O)(=O)N(C)Cc1ccccc1	·	1.6	·	·	·	·	·	·
CCC(C(=O)Nc1ccc(S(=O)(=O)Nc2ncccn2)cc1)c1ccccc1 (centres undefined)	-7.5	1.3	-6.6	·	·	14.9	·	·
CC1CCN(C(=O)CSc2nc3[nH]ncc3c(=O)[nH]2)CC1	-5.3	2.9	33.1*	11.0	-0.9	18.2	-25.8	-7.1
N#CC1=C(N)SC(N)=C(C#N)C1Cc1ccccc1	-12.8	-1.9	42.9*	2.7	-1.4	1.4	-9.2	0.9
Cc1cc(C(=O)Nn2cnnc2)ccc1[N+](=O)[O-]	-0.8	-1.7	46.2*	·	·	49.1	51.1*	5.7
O=C(O)CCSc1ccccn1	8.7	4.4	5.3	3.8	-1.4	-3.1	·	·
O=C(COC(=O)CCc1nc2ccccc2c(=O)[nH]1)Nc1ccccc1	·	1.0	·	·	·	·	·	·
COc1cc(C(=O)Nn2cnnc2)ccc1OC(F)F	-0.2	3.7	45.0*	·	·	37.1	23.9	-2.0
O=S(=O)(Nn1cnnc1)c1ccccc1	12.2	6.9	36.9*	5.3	-3.5	-8.3	61.2*	1.5
Cn1c(=O)[nH]c(=O)c2c1[nH]c(=S)n2CCCc1ccccc1	-5.2	·	57.6*	·	·	44.7	40.7*	2.4
CC(C)(C)C(=O)C(Oc1cccc2nonc12)n1cncn1 (centres undefined)	-9.5	-3.3	49.6*	-0.5	-2.3	-2.2	-34.2	-0.1
O=C(N/N=C/c1ccc(OC(F)F)cc1OC(F)F)c1ccc(Br)cc1	-29.7	3.7	-0.2	11.3	7.1	-14.7	·	·

Screening results from PubChem.
